Assay outcomes from PubChem BioAssay.
In the library only some 2.2% were active in any assay of this set; here they are far more common.
RTF Ca sens act: cardiac RTF calcium sensitization; P19429+P45379; IANBD-labeled TnC RTF fluorescence at EC20 calcium; 0% EC20 calcium, 100% full calcium; activation, % at 7.2 µM; 340,000 compounds, 0.24% hits; AID 493008;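 active means activation above the mean over all tested compounds plus 3 SD, cut at about 30% in these data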;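 further: rise in fluorescence read as greater calcium sensitivity of cardiac thin filaments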
CRFR2-BP antag: CRF-BP/CRF-R2 complex antagonism | HEK293 CRF-R2/CRF-BP, CRF-induced calcium fluorescence | inhibition, % at 11.8 µM | 350,000 compounds, 0.59% hits;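 active means inhibition of the ligand-induced calcium signal above about 50% at the single tested concentration, limit read from the data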
CRFBP-R2 agonist: CRF-BP/CRF-R2 complex agonism | activation, % at 13.2 µM | 350,000 compounds, 0.46% hits | HEK293 CRF-R2/CRF-BP, calcium dye fluorescence (FLIPR); percent of saturating CRF peptide response;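 active means activation of at least 50%, plus an integration ratio under a set limit after plate pattern correction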;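 further: plate controls were neutral control wells without compound for no effect and CRF at EC100 for full effect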
Myeloid diff 2: promotes myeloid progenitor differentiation | calls only at 10 µM | 360,000 compounds, 1% hits | ER-HoxA9 myeloid progenitors, lysozyme-GFP differentiation, flow cytometry;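 active means normalized GFP-positive differentiation at or above the plate's own cutoff, the solvent-only control mean plus 3 SD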;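 further: cells exposed to compound for four days before flow analysis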
Cardiac RTF inh: cardiac RTF calcium desensitization; 340,000 compounds, 0.12% hits; inhibition, % at 7.15 µM; AID 493244; P19429+P45379; IANBD-labeled cardiac RTF, Ca2+ fluorescence;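 active means inhibition above the mean inhibition of all tested compounds plus 3 SD, cut at about 17% in these data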;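 further: assay run at fixed EC70 calcium of 1.6 mM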
Starred values were filed as active, the others as inactive; i = inactive; . = no result shown; + = active, no number.

SMILES	RTF Ca sens act	CRFR2-BP antag	CRFBP-R2 agonist	Myeloid diff 2	Cardiac RTF inh
N/C(Cc1ccccc1Sc1ccccc1)=N\O	1.4	61.2*	-0.9	i	-7.8
Cc1ccc(S(=O)(=O)N2CCOCC2)cc1C(=O)OCC(=O)Nc1ccc2[nH]c(=O)[nH]c2c1	-0.3	-3.9	1.3	i	-5.8
O=C1C=CC(=O)c2c(O)c(CO)c(CO)c(O)c21	-31.8	-5.8	27.9	.	35.8*
COc1ccccc1-n1cnnc1SCC(=O)NCC1CCCO1 (stereo not drawn)	-1.1	20.3	-0.1	i	4.6
Cc1ccc(C(=O)N(Cc2sccc2C)C2CCS(=O)(=O)C2)cc1 (stereo not drawn)	-6.2	50.4*	-14.2	i	-7.1
O=C(C1CCCCC1)N1CCN(c2ccnc3cc(Cl)ccc23)CC1	11.8	-2.5	-4.1	i	-7.7
COc1cc(CN2C[C@@H](CO)O[C@@H](n3cnc4c(N5CCCC5)ncnc43)C2)cc(OC)c1OC	.	.	.	i	.
COc1ccc(-n2ccn3c(CCC(=O)N4CCN(c5cccc(C)c5C)CC4)nnc3c2=O)cc1	-5.9	-8.9	-2.0	i	2.4
CC1=N/C(=C\c2ccc(OC(C)C)cc2)C(=O)N1c1ccc(C(=O)O)cc1	3.1	17.5	-0.7	+	-12.5
CCC(=O)NC1=C(Nc2ccc(N)cc2)C(=O)c2ccccc2C1=O	9.2	-1.7	-0.9	+	5.4
CS(=O)(=O)N1CCN(C(=O)COc2ccccc2)CC1	0.1	-0.7	1.1	i	-7.5
COc1ccc(CC(=O)NCC(C)(C)N2CCOCC2)cc1	-6.4	-5.0	2.7	i	-5.8
N#C/C(=C/c1ccc(N2CCCCC2)o1)C(=O)Nc1ccc2ccccc2c1	166.0*	-204.3	207.1*	i	-199.8
CC1(c2ccc(OC(F)F)cc2)NC(=O)N(CC(=O)Nc2ccc(OC(F)F)cc2)C1=O (stereo not drawn)	-2.4	-39.0	47.2	i	0.8
COc1ccc(NC(=O)c2cncn2-c2ccccc2)cc1	0.4	6.9	-0.7	i	-5.2
CCN(CC)S(=O)(=O)c1ccc(C)c(NC(=O)COC(=O)CN2C(=O)NC(C)(C)C2=O)c1	-14.2	3.6	0.9	i	-5.7
COc1cccc(/C=N/Nc2nc(-c3cccnc3)nc3ccccc23)c1	-2.8	0.1	1.2	i	-3.2
CCc1c(-c2ccc(OC)cc2)ncn1Cc1cccc(-c2ccccc2)c1	.	.	.	i	.
CCNC(=O)C1(C)CCN(C(=O)c2ccc(OC(F)F)cc2)C1 (stereo not drawn)	.	.	.	i	.
O=S(=O)(N=C1C=CC(=NS(=O)(=O)c2ccccc2)c2ccccc21)c1ccccc1	.	14.5	-3.8	+	.
COc1cc(OC)cc(C(=O)NC(=S)NNC(=O)[C@H]2C[C@@H]2c2ccccc2)c1	3.7	-52.0	162.9*	i	-2.6
Cc1c(Br)c(C(N)=O)nn1C	-3.2	2.9	-0.5	i	-5.3
Cn1c(=O)[nH]c(=O)c2c1nc(Br)n2CC(O)c1ccccc1 (stereo not drawn)	0.4	2.9	-1.5	i	-5.8
O=C(CCNC(=O)c1ccco1)NNC(=O)c1ccc(Br)cc1	-1.2	5.8	0.1	+	-3.1
CCCCCCc1cc2cc(C(=O)Nc3cccc(OC)c3)c(=O)oc2cc1O	-5.3	-12.1	57.1*	i	4.2
SMILES	RTF Ca sens act	CRFR2-BP antag	CRFBP-R2 agonist	Myeloid diff 2	Cardiac RTF inh
Cc1cc(NC(=O)CN2C(=O)NC(C)(c3ccc(OC(F)F)cc3)C2=O)no1 (stereo not drawn)	-2.2	-67.5	78.3*	i	0.0
Cc1c(C(=O)NCC2CCCO2)sc2nc(-c3ccc(F)cc3)cn12 (stereo not drawn)	3.3	55.7*	-5.0	i	-3.3
CC(C)n1cc(C(=O)c2ccccc2O)cc(C#N)c1=O	2.6	-5.3	-1.4	i	10.5
Clc1nc(Nc2ccc(N3CCOCC3)cc2)c2ccccc2n1	5.7	-19.6	16.6	i	12.0
Cc1noc(C)c1COC(=O)Cc1ccc(Cl)c(Cl)c1	-2.4	62.5*	-2.2	i	-6.7
CSc1nc(C)c(C(=O)C[n+]2ccccc2C)cc1C#N	0.0	72.5*	1.2	i	-1.5
CCN(C(=O)CC(C)C)c1nnc(Cn2nnc3ccccc32)s1	-0.6	-11.9	-2.4	i	0.1
COc1ccc2nc(/N=C/c3c(C)[nH]n(-c4ccc(C)cc4C)c3=O)sc2c1	-0.6	15.5	64.6*	i	2.0
O=C(Nc1nnc(S(=O)(=O)N2CCCCC2)s1)c1ccc(Cl)cc1	4.0	70.8*	13.5	i	-6.8
Cc1ccc(C)c(NC(=O)CSc2nnc(NC(=O)C3CC3)s2)c1	-3.9	-7.0	-0.4	i	0.4
O=C(c1ccoc1)N1CCC2(CC1)Oc1ccc(F)cc1C(=O)C21CC(c2ccc(Cl)cc2)=NO1 (stereo not drawn)	4.0	-3.2	4.7	+	-0.7
COc1ccc(C2c3ccc(O)cc3Oc3ncn4nc(-c5cccnc5)nc4c32)cc1OC (stereo not drawn)	-4.1	-25.9	1.6	+	2.9
O=C(O)CCn1c(SCc2cccc3ccccc23)nc2ccccc21	2.5	6.2	-1.2	i	-8.9
CCN(CC(=O)Nc1ccc(NC(C)=O)cc1)C(=O)c1ccc(=O)n(C)n1	-0.8	98.4*	-0.3	i	-1.0
CN1C(=O)/C(=C/c2ccc(OCc3ccc(F)cc3)cc2)N(C)C1=S	-6.9	-30.4	12.9	i	-7.1
COc1cc2c(cc1OC)C(c1cccc(Br)c1)NC(=O)C2 (stereo not drawn)	0.6	1.4	-1.9	i	-6.9
C/C(O)=C\c1nc2ccccc2oc1=O	1.5	-6.0	-1.5	+	1.3
COc1cc([N+](=O)[O-])ccc1-c1ccc(/C=N/NC(N)=O)o1	12.2	-52.8	22.8	+	-33.5
COc1ccc(NC(=O)C(c2cc3c(cc2[N+](=O)[O-])OCO3)N(C)c2ccccc2)cc1 (stereo not drawn)	-0.4	-241.2	90.3*	i	6.4
Cc1c(C)c2c(OCC(=O)N3CCC(C(N)=O)CC3)cc3c(c2oc1=O)CCC(C)(C)O3	3.0	1.7	-3.1	i	-2.7
COc1ccc(NC(=O)C2(C)CCN2Cc2ccccc2Cl)cc1OC (stereo not drawn)	.	.	.	i	.
Cc1nnsc1-c1onc(C)c1C(=O)O/N=C/c1ccc(Cl)cc1	0.5	124.7*	-0.3	i	0.9
O=C(NCCN1CCOCC1)c1cc2sccc2n1Cc1ccc(Cl)cc1	3.2	-41.9	-1.6	+	-1.6
